{
  "source": "PubChem BioAssay (Tox21)",
  "note": "Values without a mark were called inactive. Activity calls are given as the source filed them. The call rests on the fitted dose curve; in most records, active means well fitted curve in the direction sought with a large enough effect in the repeat runs; inconclusive means weak or mixed curves; inactive means flat fitted curve, though single readings scatter. On the % scale 0 is the no-effect control and ±100 the full control effect.",
  "data": [
    {"assay": "qHTS assay to test for compound auto fluorescence at 460 nm (blue) in HEK293 cell free culture (AID 720681)", "conditions": "cell-free medium, autofluorescence 405/460 nm (blue); series mostly up to 91.3 µM; fluorescence, % of fluorescent control: at the top concentration", "how_it_was_run": "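Blue fluorescence (Ex 405/Em 460 nm, triamterene-equivalent) was read immediately after pin transfer of compound or DMSO into medium (DMEM, 10% FBS) without cells.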", "values": [
      {"smiles": "O=C(O)Cc1cn(-c2ccccc2)nc1-c1ccc(Cl)cc1", "fluorescence, % of fluorescent control": "-0.137% [at 46 µM]"},
      {"smiles": "CCCCCCOC(=O)CC", "fluorescence, % of fluorescent control": "0.0158%"},
      {"smiles": "O=C(O)c1cc(Cl)cc([N+](=O)[O-])c1Cl", "fluorescence, % of fluorescent control": "-0.321%"},
      {"smiles": "Nc1nnc(-c2cccc(Cl)c2Cl)c(N)n1", "fluorescence, % of fluorescent control": "-0.0005% [at 46 µM]"},
      {"smiles": "CC(C(=O)O)c1ccc2c(c1)CC(=O)c1ccccc1S2", "note": "(stereo not drawn)", "fluorescence, % of fluorescent control": "0.183% [at 46 µM]"},
      {"smiles": "COCCOC(=O)C1=C(C)NC(C)=C(C(=O)OC(C)C)C1c1cccc([N+](=O)[O-])c1", "note": "(stereo not drawn)", "fluorescence, % of fluorescent control": "-0.115% [at 46 µM]"},
      {"smiles": "COc1ccc(-c2cc(=O)c3c(O)cc(O[C@@H]4O[C@H](CO[C@@H]5O[C@@H](C)[C@H](O)[C@@H](O)[C@H]5O)[C@@H](O)[C@H](O)[C@H]4O)cc3o2)cc1O", "fluorescence, % of fluorescent control": "-0.0086% [at 46 µM]"},
      {"smiles": "CC(=O)NCc1c(I)c(NC(C)=O)c(I)c(C(=O)O)c1I", "fluorescence, % of fluorescent control": "0.106% [at 46 µM]"},
      {"smiles": "Cc1cccc(C)c1OCC(C)N", "note": "(stereo not drawn)", "fluorescence, % of fluorescent control": "0.0043% [at 46 µM]"},
      {"smiles": "CC(C)NCC(O)COc1ccc(COCCOC(C)C)cc1", "note": "(stereo not drawn)", "outcome": "inactive"},
      {"smiles": "C[C@@H]1O[C@@H](O[C@@H]2[C@@H](O)[C@H](OCCc3ccc(O)c(O)c3)O[C@H](CO[C@@H]3O[C@H](CO)[C@@H](O)[C@H](O)[C@H]3O)[C@H]2OC(=O)/C=C/c2ccc(O)c(O)c2)[C@H](O)[C@H](O)[C@H]1O", "fluorescence, % of fluorescent control": "4.56%"},
      {"smiles": "CC(=O)/C=C/C1C(C)=CCC(C)C1(C)C", "note": "(stereo not drawn)", "fluorescence, % of fluorescent control": "0.0514%"},
      {"smiles": "Brc1ccc(-c2ccccc2)cc1", "fluorescence, % of fluorescent control": "-0.0243%"},
      {"smiles": "C=C(C)C(=O)OCCNC(C)(C)C", "fluorescence, % of fluorescent control": "0.0296%"},
      {"smiles": "C=COCCOCCOCCOC=C", "fluorescence, % of fluorescent control": "-0.05%"},
      {"smiles": "CC(=O)CCCCn1c(=O)c2c(ncn2C)n(C)c1=O", "fluorescence, % of fluorescent control": "0.0365% [at 18.6 µM]"},
      {"smiles": "FC(F)(F)c1ccccc1-n1ccnc1", "fluorescence, % of fluorescent control": "-0.0172% [at 46 µM]"},
      {"smiles": "C=Cc1ccccn1", "fluorescence, % of fluorescent control": "-0.138%"}
    ]}
  ]
}
